The record followed here is paper PMC5836133, “The intracellular immune receptor Rx1 regulates the DNA-binding activity of a Golden2-like transcription factor”.

In all, about 16,000 sequences were measured (“e-score”: median about -0.044, highest 2% from about 0.38 on). This excerpt belongs to a sample that is enriched for the highest values.

In this experiment the target is T1, GST-NbGlk1(82-244) (Nicotiana benthamiana).
T1 chain: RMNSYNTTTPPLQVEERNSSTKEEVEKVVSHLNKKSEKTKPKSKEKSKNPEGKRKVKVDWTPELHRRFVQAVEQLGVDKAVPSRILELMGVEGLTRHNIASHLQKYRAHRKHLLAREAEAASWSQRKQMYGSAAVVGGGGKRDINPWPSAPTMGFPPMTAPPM
As to the kind of experiment: protein-binding microarray; NbGlk1 is a Golden2-like transcription factor of Nicotiana benthamiana; high values mean tight binding. Particulars: protein: recombinant; tags: GST (pTH6838); dsDNA, one strand shown.
For ATCTCACA, the binding signal stood at 0.289 ± 0.0836 E-score.

Turning to ATCTAGAG, the binding signal was 0.238 ± 0.0882 E-score.

As to AAGGATTC, the binding signal worked out at 0.3738 ± 0.00237 E-score.

For CAGATCCG, the binding signal stood at 0.266 ± 0.0152 E-score.

For the sequence AGATAGAT, the binding signal is 0.267 ± 0.0623 E-score.

With CAGATTTA, the binding signal came to 0.276 ± 0.0107 E-score.

As for AAAGAATC, the binding signal is 0.432 ± 0.00665 E-score.

Regarding ACAAATAT, the binding signal was 0.313 ± 0.0317 E-score.

With AATCTGAA, the binding signal came to 0.444 ± 0.0239 E-score.

As to AATCAAAT, the binding signal amounted to 0.297 ± 0.0152 E-score.

Regarding AATCTCAG, the binding signal stood at 0.428 ± 0.00714 E-score.

For ACCGAAAT, the binding signal was 0.338 ± 0.0315 E-score.

As to ATATGAAG, the binding signal came to 0.207 ± 0.0492 E-score.

For ATCCTCTA, the binding signal stood at 0.342 ± 0.0176 E-score.

For ATATCCTC, the binding signal was determined as 0.402 ± 0.00645 E-score.

Take ACGAAGAT: the binding signal came to 0.31 ± 0.00598 E-score.

AATCATCG: the binding signal is 0.225 ± 0.0433 E-score.

For ATTCTCGG, the binding signal amounted to 0.229 ± 0.0773 E-score.

Take ATGAGATC: the binding signal is 0.369 ± 0.0039 E-score.

Consider AAATCGAG, for which the binding signal was 0.288 ± 0.0697 E-score.

For AATCTTTC, the binding signal turned out to be 0.387 ± 0.0286 E-score.

Turning to AAAAATAA, the binding signal worked out at 0.229 ± 0.0366 E-score.

On to ATCTCTAC, for which the binding signal turned out to be 0.297 ± 0.0234 E-score.

On to AAGATCAC, for which the binding signal was found to be 0.225 ± 0.0928 E-score.

For AATCTGGA, the binding signal worked out at 0.452 ± 0.00746 E-score.

Take ATACGCAT: the binding signal turned out to be 0.204 ± 0.0532 E-score.

Turning to CAGATCTA, the binding signal came out at 0.249 ± 0.0194 E-score.

Turning to ATCTCAAT, the binding signal stood at 0.245 ± 0.0732 E-score.

As for ATTCCCGG, the binding signal is 0.283 ± 0.0331 E-score.

As to ATTGAAAA, the binding signal stood at 0.214 ± 0.0168 E-score.

For ATCCGCGG, the binding signal was 0.28 ± 0.0747 E-score.

ATAATCGC: the binding signal is 0.207 ± 0.0834 E-score.

For ATCTTCAA, the binding signal is 0.303 ± 0.0183 E-score.

As for ACTAATAT, the binding signal was found to be 0.2093 ± 0.00102 E-score.

For the sequence ATTCGATC, the binding signal was determined as 0.207 ± 0.00438 E-score.

Turning to AACATAAT, the binding signal came to 0.233 ± 0.0831 E-score.

Turning to AATCTGAT, the binding signal stood at 0.414 ± 0.0225 E-score.

ATATCAAC: the binding signal is 0.287 ± 0.0867 E-score.

ATCGCAGA: the binding signal is 0.23 ± 0.0112 E-score.

For the sequence AAGAAATC, the binding signal stood at 0.443 ± 0.00563 E-score.

As to ATATCGCG, the binding signal was 0.415 ± 0.00817 E-score.

In the case of ATAAATCA, the binding signal turned out to be 0.239 ± 0.0998 E-score.

For the sequence CACAATCG, the binding signal turned out to be 0.268 ± 0.00572 E-score.

AATATCAT: the binding signal came to 0.282 ± 0.0333 E-score.

As to AAAATCGA, the binding signal worked out at 0.381 ± 0.0174 E-score.

Consider ATTTGTAA, for which the binding signal was determined as 0.266 ± 0.0497 E-score.

Take ATCTGAGG: the binding signal was 0.265 ± 0.031 E-score.

On to AATCTTGC, for which the binding signal amounted to 0.3479 ± 0.00119 E-score.

Take CAATCTAC: the binding signal came to 0.341 ± 0.0196 E-score.

Take ACGAGAAT: the binding signal is 0.31 ± 0.0433 E-score.

For the sequence AATTCTAT, the binding signal stood at 0.22 ± 0.114 E-score.

Regarding AATCCCTA, the binding signal was 0.281 ± 0.0127 E-score.

For the sequence ATATAGAT, the binding signal was found to be 0.352 ± 0.0482 E-score.

AATCCGTA: the binding signal was found to be 0.337 ± 0.0439 E-score.

In the case of ATCGCAAA, the binding signal was 0.234 ± 0.0734 E-score.

As to ACGGAATC, the binding signal turned out to be 0.453 ± 0.0108 E-score.

Take ATCTCGTA: the binding signal turned out to be 0.376 ± 0.0288 E-score.

On to AAATCTTA, for which the binding signal was 0.44 ± 0.0386 E-score.

AATGAGAT: the binding signal worked out at 0.312 ± 0.0605 E-score.

Regarding AATCTTAA, the binding signal turned out to be 0.411 ± 0.0114 E-score.

As for ATTACCCC, the binding signal amounted to 0.247 ± 0.0858 E-score.

Consider AAATTCGC, for which the binding signal was 0.284 ± 0.0251 E-score.

As for AGATATTA, the binding signal was found to be 0.379 ± 0.00115 E-score.

For the sequence CAATCATA, the binding signal amounted to 0.255 ± 0.00353 E-score.

Take ATGATCGC: the binding signal was 0.232 ± 0.0162 E-score.

AGTATCAG: the binding signal stood at 0.272 ± 0.0918 E-score.

For AATATCGG, the binding signal is 0.371 ± 0.0225 E-score.

As to AATATACA, the binding signal is 0.21 ± 0.00993 E-score.

Take ATCTGCAT: the binding signal amounted to 0.31 ± 0.0522 E-score.

In the case of ATCTCCGG, the binding signal came out at 0.318 ± 0.0623 E-score.

In the case of ATTGCGTA, the binding signal stood at 0.367 ± 0.0361 E-score.

With AGATCTTA, the binding signal came to 0.347 ± 0.0143 E-score.

On to AAATCAGA, for which the binding signal is 0.315 ± 0.029 E-score.

Consider AAATTTCC, for which the binding signal was 0.305 ± 0.0382 E-score.

On to AAAATCCT, for which the binding signal worked out at 0.433 ± 0.0284 E-score.

Regarding ATATCCGC, the binding signal is 0.4112 ± 0.0033 E-score.

On to AGGATTCC, for which the binding signal was determined as 0.448 ± 0.00523 E-score.

ATCTCATG: the binding signal came to 0.3181 ± 0.000641 E-score.

With AATAGATC, the binding signal was determined as 0.247 ± 0.0558 E-score.

For AATCACGA, the binding signal amounted to 0.339 ± 0.0266 E-score.

AAGATCAG: the binding signal amounted to 0.222 ± 0.0847 E-score.

For AAGATTGG, the binding signal turned out to be 0.206 ± 0.0123 E-score.

Regarding AATCACGC, the binding signal is 0.256 E-score.

As to AAATCTTG, the binding signal is 0.4213 ± 0.00314 E-score.

With ATCTCATC, the binding signal was 0.312 ± 0.051 E-score.

As to ATTTCGGC, the binding signal stood at 0.283 ± 0.0422 E-score.
